An excerpt weighted towards active compounds, which were near 3.6% of everything screened.
AmpC inh detg: qHTS Inhibitors of AmpC Beta-Lactamase (assay with detergent) | Potency, µM (series often up to 114 µM), inactives show top-dose activity change, negative = inhibition, hits mostly inhibitors | P00811 | AmpC hydrolysis of nitrocefin, absorbance 480 nm, 0.01% Triton | 370,000 tested, 0.041% active;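 further: 0% = no-compound wells and -100% = no-enzyme wells; nearly all actives have a fitted effect of over 25% in size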
Target sequence (P00811 whole entry, looked up): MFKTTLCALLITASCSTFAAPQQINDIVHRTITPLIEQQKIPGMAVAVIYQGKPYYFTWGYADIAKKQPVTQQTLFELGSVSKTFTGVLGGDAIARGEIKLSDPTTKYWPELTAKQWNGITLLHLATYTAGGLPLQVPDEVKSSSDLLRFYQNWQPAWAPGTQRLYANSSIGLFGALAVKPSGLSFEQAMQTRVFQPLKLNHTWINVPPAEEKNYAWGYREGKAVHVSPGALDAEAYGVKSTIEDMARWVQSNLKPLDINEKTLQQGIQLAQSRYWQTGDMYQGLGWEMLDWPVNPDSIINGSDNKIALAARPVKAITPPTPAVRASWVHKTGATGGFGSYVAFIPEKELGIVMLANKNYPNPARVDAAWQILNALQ
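20 mM phosphate pH 7.0 + 0.01% (detergent screen) or 0.0001% Triton X-100; 5.3 nM AmpC reagent; cpd preinc 15 min RT; nitrocefin (800 uM stock) to start; A480 q20 s × 4 min; Activity was normalised to no-enzyme and no-compound control wells.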
AmpC no deterg: qHTS Inhibitors of AmpC Beta-Lactamase (assay without detergent); AmpC nitrocefin hydrolysis, absorbance 480 nm, 0.0001% Triton; Potency, µM (series often up to 57.1 µM), for the others: at the top dose activity change, negative = inhibition, hits mostly inhibitors; 330,000 tested, 0.52% active; AID 485341, 2010;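 further: plate controls were no compound for no effect and no enzyme for full effect; nearly all actives have a fitted effect of over 20% in size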
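AmpC (5.3 nM in the dispensed reagent) in 20 mM phosphate pH 7.0 with 0.01% (detergent screen) or 0.0001% Triton X-100 was preincubated with compounds for 15 min at room temperature. Nitrocefin was then added from an 800 uM solution, and hydrolysis was followed at 480 nm.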
Sm TGR block: qHTS Assay for the Inhibitors of Schistosoma Mansoni Peroxiredoxins; AID 485364, 2010; purified TGR, DTNB reduction, TNB absorbance 405 nm; Potency, µM (highest dose often 114 µM), without a hit: top-dose activity change, negative = inhibition, most hits filed as inhibitors; 360,000 tested, 3% active; Schistosoma mansoni thioredoxin glutathione reductase (TGR), Q962Y6; further: nearly all actives have a fitted effect of over 60% in size
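Kinetic colorimetric format: TGR-catalysed, NADPH-driven DTNB reduction monitored via TNB absorbance. Enzyme dispensed at 20 nM; compound exposure 15 min at room temperature before reaction start.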
Giardia FBPA inh: qHTS Assay for Inhibitors of Fructose-1,6-bisphosphate Aldolase from Giardia Lamblia | A8B2U2 | purified Giardia FBPA | Potency, µM (top dose mostly 59.6 µM), inactives show at the highest dose activity, negative = inhibition, usual class: inhibitors | 290,000 tested, 0.71% active | AID 2451, 2010; further: nearly all actives have a fitted effect of over 55% in size
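Giardia FBPA (40 nM reagent) was preincubated 10 min at RT with compound (up to 57.5 uM final), then substrate plus GAPDH/TPI/NAD/arsenate coupling system with diaphorase/resazurin was added; resorufin fluorescence (525/598 nm) was read after 20 min.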
Numbers without * were called inactive; ? = inconclusive; · = no result given; ! = not confirmed by another sample; [ ] = another dose, or the depositor's remark. The call rests on the fitted dose curve; in most records, active means well fitted curve in the direction sought with a large enough effect; inconclusive means small, poorly fitted or top-dose-only effect, or another doubt; inactive means no such curve, though single readings can be large; an effect the other way counts as inactive or inconclusive. Unless noted, on the % scale 0 is the no-effect control and ±100 the full control effect; potency means the concentration at half of the fitted maximal effect.

SMILES	AmpC inh detg	AmpC no deterg	Sm TGR block	Giardia FBPA inh
Cc1cc(NCc2ccccc2Cl)n2cnnc2n1	0%	·	-1%	·
O=C1C(=Cc2ccco2)C(=O)c2ccccc21	?	-29%	-33%	-7%
CNC(=S)Nc1ccc2nc(C)c(C)nc2c1	-2%	-24%	32µM*	?
COc1cc(Cl)c(S(=O)(=O)N2CCN(c3c(C)cccc3C)CC2)cc1Cl	1%	·	3%	·
Cc1cc(NC(=O)CC2CCCC2)n(-c2nc3ccccc3[nH]2)n1	-9%	-22%	22µM*	-13%
COc1ccc(CC(=O)OCC(=O)Nc2ncc(Cl)c(C)c2Cl)cc1	0%	-13%	?	·
COc1cccc(NC(=O)c2ccc(-c3ccccc3[N+](=O)[O-])o2)c1	3%	?	0%	-3%
CCCN1CCN(CC(=O)Nc2nc3ccccc3s2)CC1	2%	-6%	?	?
N#CC1=C2SCN(c3ccccc3)CN2C(=O)CC1c1c(Cl)cccc1Cl (configuration not stated)	-17%	28µM*	0%	?
Cc1ccc(C2=NO[C@@](CC(=O)O)(C(=O)Nc3ccc4c(c3)OCCO4)C2)cc1	-3%	-21%	14µM*	-19%
O=C(/C=C\c1cn(-c2ccccc2)nc1-c1ccccc1)Nc1nccs1	-14%	11µM*	-6%	2%
Cc1ccc(N2CN(S(=O)(=O)c3cccc([N+](=O)[O-])c3)c3nc4ccccc4nc32)cc1	3%	1%	45µM*	·
O=C1CN(C(=O)COC(=O)c2ccc([N+](=O)[O-])o2)c2ccccc2N1	-2%	-11%	45µM*	·
CCOC(=O)c1c(C)n(-c2ccc(C)cc2)c2c(C(C(C)=O)C(=O)O)c(Br)c(O)c(O)c12 (configuration not stated)	-14%	0%	?	-29%
CCNc1ncc2nc(-c3ccc(F)cc3)c(=O)n(-c3ccc(OC)cc3)c2n1	·	·	·	-19%
Cc1ccc(N/N=C/c2c(O)n(-c3ccccc3)c(=O)[nH]c2=O)cc1	-4%	-31%	18µM*	-18%
O=C(COC(=O)c1cc(=O)[nH]c2ccccc12)Nc1ccc(Cl)cn1	-9%	-18%	7%	·
O=C(Nc1nc2c(F)cc(F)cc2s1)C1CC(=O)N(Cc2ccco2)C1 (configuration not stated)	-5%	-15%	5µM*	-22%
O=C(Cn1ccc(NC(=O)OCc2ccccc2)nc1=O)NCCN1CCOCC1	-2%	-12%	-16%	·
O=C(COC(=O)c1ccc([N+](=O)[O-])o1)Nc1cccc2ccccc12	-8%	-43%	14µM*	-29%
Nc1c(C(=O)N/N=C/c2cccnc2)oc2nc(-c3ccco3)cc(-c3ccco3)c12	-5%	4%	13µM*	-20%
Cc1ccc2nc3sc(C(=O)N4CCCc5ccccc54)c(N)c3cc2c1	3%	-13%	11%	1%
Nc1cccc2c1C(=O)N(CCOc1ccc(F)cc1)C2=O	1%	-6%	-7%	11%
N#Cc1ccc(C(=O)Nc2cc(C3CC3)nn2-c2ccccc2)cc1	-3%	-20%	3%	·
CS(=O)(=O)N1CCC[C@@]2(CCN(Cc3nccs3)C2)C1	·	·	·	1%
SMILES	AmpC inh detg	AmpC no deterg	Sm TGR block	Giardia FBPA inh
C/C(CC(=O)Nc1ccccn1)=N\NC(=O)c1cnccn1	6%	-8%	16%	?
CC[C@]12c3[nH]c4ccc(Cl)cc4c3CCN1C(=O)[C@@H](CC(=O)NC/C=C(\C)CCC=C(C)C)C[C@@H]2C(=O)N1CCN(C(=O)c2ccco2)CC1	·	184%	·	·
CC1(NC(=O)CC[N+](C)(C)CCO)CS(=O)(=O)CC1S(=O)(=O)[O-] (configuration not stated)	-15%	0%	-22%	-13%
N=C1SC(c2ccccc2)C(=O)N1c1ncc(Cc2ccccc2)s1 (configuration not stated)	8%	32µM*	1%	20%
Cc1ccc(/C=C2\C(=O)NC(=S)N(c3ccc(F)cc3)C2=O)s1	?	?	?	0%
CCC(C(=O)Nc1cccc(C#N)c1)n1c(=O)c(-c2ccccc2NC(C)=O)nc2ccccc21 (configuration not stated)	-1%	·	0%	·
Cc1cccc(-c2nc(CS(=O)CC(=O)N3CCCCC3)c(C)o2)c1 (configuration not stated)	?	6%	35µM*	-1%
O=c1[nH]c2ccc(NC(=S)Nc3ccc(Cl)cc3)cc2[nH]1	4%	-9%	-14%	1%
Cc1ccc(-c2cccc(NC(=O)C3C(C(=O)O)[C@@H]4C=C[C@H]3C4)c2)o1 (some centres not stated)	-6%	-16%	20µM*	-4%
CC(=O)N1c2ccccc2NC2=C(C(=O)CCC2)C1c1ccco1 (configuration not stated)	-2%	13%	35µM*	-16%
COc1ccccc1N1C(=O)C2C(c3ccccc3F)NN(C(=O)c3ccc(C)cc3)C2C1=O (configuration not stated)	-16%	48%	18µM*	-3%
Cc1ccc(NC(=O)CSc2nc3ccccc3c3nc(CCc4c(C)n[nH]c4C)nn23)c(C)c1	-4%	·	-5%	·
CCN(CC)C(=O)CS(=O)(=O)CC(=O)Nc1cc(OCCOC)c(Cl)cc1Cl	5%	35%	35µM*	0%
O=C(/C=C/c1ccco1)N1CCN(C/C=C/c2ccccc2)CC1	-10%	73%	40µM*	0%
O=C(Nn1c(C2CCCCC2)nc2ccccc2c1=O)c1ccc([N+](=O)[O-])cc1Cl	-10%	14µM*	2%	5%
Cc1ncc(CO)c2c1Oc1nc(-c3ccccc3)nc(SCC(=O)N3CCCCC3)c1C2	-15%	44%	32µM*!	·
O=C(NC1(C(F)(F)F)NC(=O)N(CC2CCCCC2)C1=O)c1ccco1 (configuration not stated)	?	-2%	79µM*	0%
O=C(NCc1cccnc1)C1c2ccccc2C(=O)N1C1CCCC1 (configuration not stated)	?	20µM*	4%	4%
O=C(NC1CC1)C1CC(=O)N(c2cccc(Cl)c2)C1 (configuration not stated)	-3%	-43%	7.1µM*	·
O=C(CSc1nnc(-c2ccncc2)n1Cc1ccco1)N1c2ccccc2Sc2ccc(Cl)cc21	-14%	-13%	45µM*	9%
CN(CCOC(=O)CN1C(=O)c2ccccc2C1=O)C1=NS(=O)(=O)c2ccccc21	?	-7%[11.4 µM]	0%	2%
O=C(O)c1ccccc1N/N=C/C1=C(N2CCOCC2)C(=C\c2ccccc2)/CC1	?	-56%	16µM*	-5%
CC(=O)Oc1ccccc1C(=O)O	·	·	·	-3%
CCN(CC)CCn1c(SCC(=O)NCCC2=CCCCC2)nc2c(sc3ccccc32)c1=O	-2%	-10%	-2%	11%
Cc1cccc(C(=O)Nc2ccccc2OCc2cc(=O)n3ccccc3n2)c1	-2%	·	-1%	·

Screens deposited in PubChem BioAssay by National Center for Advancing Translational Sciences (NCATS).
